Experimental findings from PubChem BioAssay AID720700 (The Scripps Research Institute Molecular Screening Center, 2013) are described below.

Screen size: about 370,000 compounds; about 3,100 (0.84%) were called active. The sample as a whole holds a higher share of actives than the screen did. A number with no mark means an inactive call. Rule as the data show it: active = inhibition above about 9.5%; inactive = the rest.

For orientation: inhibition means the relative decrease from the control value, in per cent.

1-phosphatidylinositol 4,5-bisphosphate phosphodiesterase gamma-1 (Homo sapiens), sequence (P19174 whole entry, looked up): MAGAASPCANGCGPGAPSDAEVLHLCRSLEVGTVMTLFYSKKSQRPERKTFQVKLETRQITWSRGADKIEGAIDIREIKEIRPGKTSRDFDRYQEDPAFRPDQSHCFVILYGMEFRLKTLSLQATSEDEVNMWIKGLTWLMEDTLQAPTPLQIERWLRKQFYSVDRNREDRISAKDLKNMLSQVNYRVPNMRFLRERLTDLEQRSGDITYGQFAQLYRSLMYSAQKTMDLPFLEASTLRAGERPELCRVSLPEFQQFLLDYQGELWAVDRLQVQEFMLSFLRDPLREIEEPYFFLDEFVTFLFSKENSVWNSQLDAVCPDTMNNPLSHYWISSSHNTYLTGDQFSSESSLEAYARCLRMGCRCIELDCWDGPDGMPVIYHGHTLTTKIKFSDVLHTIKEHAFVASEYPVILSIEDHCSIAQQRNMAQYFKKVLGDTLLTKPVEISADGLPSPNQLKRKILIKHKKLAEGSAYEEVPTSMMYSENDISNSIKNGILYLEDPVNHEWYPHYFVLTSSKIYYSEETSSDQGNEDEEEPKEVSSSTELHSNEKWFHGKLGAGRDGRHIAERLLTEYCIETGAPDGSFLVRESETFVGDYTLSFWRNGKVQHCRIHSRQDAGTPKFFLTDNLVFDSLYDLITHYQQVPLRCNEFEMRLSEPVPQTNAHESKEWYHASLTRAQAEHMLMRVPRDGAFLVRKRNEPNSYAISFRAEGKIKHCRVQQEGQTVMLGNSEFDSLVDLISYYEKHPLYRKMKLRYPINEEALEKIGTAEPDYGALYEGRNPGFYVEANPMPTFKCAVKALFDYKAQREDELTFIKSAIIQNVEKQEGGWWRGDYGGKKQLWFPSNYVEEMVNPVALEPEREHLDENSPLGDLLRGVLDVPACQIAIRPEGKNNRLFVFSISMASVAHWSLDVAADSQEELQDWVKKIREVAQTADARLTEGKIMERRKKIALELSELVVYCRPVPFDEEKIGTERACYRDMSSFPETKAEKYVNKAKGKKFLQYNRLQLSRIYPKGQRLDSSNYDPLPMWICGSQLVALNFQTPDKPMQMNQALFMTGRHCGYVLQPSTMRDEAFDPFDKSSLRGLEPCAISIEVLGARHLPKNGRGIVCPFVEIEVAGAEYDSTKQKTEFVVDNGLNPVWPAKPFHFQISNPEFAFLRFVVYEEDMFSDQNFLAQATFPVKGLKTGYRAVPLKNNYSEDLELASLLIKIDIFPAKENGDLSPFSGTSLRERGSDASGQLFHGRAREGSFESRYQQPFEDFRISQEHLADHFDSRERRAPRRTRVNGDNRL

The test has as its target 1-phosphatidylinositol 4,5-bisphosphate phosphodiesterase gamma-1 (Homo sapiens) (UniProt P19174). The test is described as follows: PLC-gamma1 enzyme inhibitors, primary screen, biochemical, fluorescence, purified enzyme (AID 720700). The conditions noted are these: purified PLC-gamma1, fluorogenic substrate, at 12.2 µM, active compounds read high.
In the case of `CC(=O)OC12CCCN(C1)/C(=C/c1ccncc1)C2` (stereo not given), the inhibition is -7.4%. As for `Cc1ccc(CCN2CC(C(=O)NCCc3ccccc3)CC2=O)cc1` (stereo not given), the inhibition is 7.32%. Turning to `Cc1ccc(-n2c(COc3ccccc3)nnc2SCC(=O)Nc2ccc3c(c2)OCCO3)cc1`, the inhibition is 2.55%. For the compound `COc1ccc(NC(=O)c2ccc(OC)cc2)cc1`, the inhibition is 11% (active). Turning to `COC(=O)[C@]12C[C@H](CC(=O)NCCc3ccccc3OC)C(=O)N(Cc3ccco3)C1=C[C@H](C(C)C)O[C@@H]2C1CC1`, the inhibition was -0.19%.

As for `O=C1CS(=O)CN1c1ccc(Oc2ccccc2)cc1` (stereo not given), the inhibition is 12% (active).

`COc1ccc(N2CCN(CCNS(=O)(=O)c3ccc(C(C)(C)C)cc3)CC2)cc1`: the inhibition is -1.02%.

`C=CCN(C)CC#Cc1ccccc1`: the inhibition is 1.26%.

As for `CCN(C(=O)[C@@H](C1CC1)[C@@H](O)c1ccc2ccccc2c1)c1ccccc1`, the inhibition was 1.27%. In the case of `O=S1(=O)c2ccc(Br)cc2OC[C@H](Cc2ccccc2)N1Cc1cn(Cc2ccccc2)nn1` it was 10.2% (active). Under `N#Cc1cccc(NC(=O)c2cc(C3CCCCN3C(=O)CCc3ccccc3)on2)c1` (stereo not given) stands 5.27%; under `O=C(CCCCCN1C(=O)C2C3C=CC(C3)C2C1=O)Nc1ccccc1` (stereo not given), 4.2%. Under `O=C(NCc1ccccc1)[C@@H]1CCCN1C(=O)[C@H]1CCCN1C(=O)c1cccc(Cl)c1` stands 0.25%. With `CC1CCN(c2ccc(C(=O)O)cc2NS(=O)(=O)c2ccc(Br)s2)CC1`, the inhibition is 2.88%. Under `O=C(/C=C/c1c(F)cccc1Cl)Nc1nn[nH]n1` stands 12.5% (active).

With `CCCCn1c(SCC(=O)N2CCCC2=O)nc2cc(S(N)(=O)=O)ccc21`, the inhibition was 9.56% (active). In the case of `CC(=O)OCCN1CCCC12CCC(c1ccccc1)CC2` (stereo not given) it was -1.82%; in that of `CC12c3ccccc3C(c3ccccc31)C1C(=O)N(Cc3cccnc3)C(=O)C12` (stereo not given), 1.04%. In the case of `O=C(c1ccccn1)c1ncc(C(F)(F)F)cc1Cl`, the inhibition was 1.59%. Under `CCOC(=O)[C@]12CCCC3=C1N(CCC3)C(=O)[C@@H](CC(=O)NCc1cccs1)C2` stands -0.59%; under `CCOc1ccc(-c2c(C)n([O-])c3c([n+]2=O)CCCC3)cc1`, -0.45%; under `O=C(NC1CCC1)c1ccc(C#Cc2cccc(F)c2)c[n+]1[O-]`, -0.74%. In the case of `CC1Oc2ccccc2N(Cc2cccnc2)C1=O` (stereo not given) it was 11% (active). Under `O=C(CSc1nnc(-c2ccncc2)n1-c1ccc(Cl)cc1)Nc1ccc(C(=O)O)cc1` stands -0.57%.

For the compound `O=C(C1CCCN1S(=O)(=O)c1ccccc1)N1CCc2ccccc2C1` (stereo not given), the inhibition is -1.86%. In the case of `COc1ccccc1CCNC(=O)C1CCN(c2nc(C)cc(C)n2)CC1` it was -0.02%; in that of `O=c1c2ccccc2c(-c2ccc(Br)cc2)nn1Cc1ccccc1`, -0.25%; in that of `Cc1ccc(N2CC(C(=O)NCCS(=O)(=O)N3CCN(c4ccccc4)CC3)CC2=O)cc1` (stereo not given), 10.4% (active). In the case of `O=C(NCc1cccs1)C1CCN(S(=O)(=O)c2ccccc2[N+](=O)[O-])CC1` it was 3.22%; in that of `COc1ccc(C(=O)OCCN(C)C2CN(Cc3cn(Cc4cccc(C)c4)nn3)S(=O)(=O)C2)cc1OC` (stereo not given), 3.3%; in that of `O=C(NCCc1c[nH]c2ccccc12)OCc1cn(-c2c(F)cccc2F)nn1`, -2.05%. For the compound `Cc1ccc(NC(=O)Cc2cccc(F)c2)c(S(=O)(=O)N2CCOCC2)c1`, the inhibition was -42.8%. Under `CC(=O)c1c(C)[nH]c(C(=O)OCC(=O)Nc2cc(S(=O)(=O)N3CCCCC3)ccc2C)c1C` stands 11.4% (active).

Consider `Nn1c(SCC(=O)N2c3ccccc3Sc3ccccc32)nnc1-c1n[nH]c2c1CCC2`, for which the inhibition was 1.2%. In the case of `COc1cccc(N(C)C(=O)[C@@H](C)[C@@H](O)c2ccc3ccccc3c2)c1` it was -0.17%. For `CCOc1c(Br)cc(/C=C2\C(=O)N(CCC#N)N=C2C)cc1OC`, the inhibition was 24.6% (active). For the compound `COc1ccc(CCNC(=O)CSc2nc3c([nH]2)c(=O)n(C)c(=O)n3C)cc1`, the inhibition was -0.19%. `CN(CC(=O)NC1CCCCC1)S(=O)(=O)c1cccc2cccnc12`: the inhibition is -1.31%.

On to `Cc1ccnc(SCC(=O)Nc2cccc(S(=O)(=O)N3CCOCC3)c2)n1`, for which the inhibition was 1.32%. In the case of `C=CCN1C(=O)[C@@H](CC(=O)N2CCN(C(=O)c3ccco3)CC2)[C@]2(C(=O)OC)CCCCC=C12` it was -0.31%; in that of `Cc1cccc([C@@H]2[C@@H]3C(=O)N(Cc4ccccc4)C(=O)[C@@H]3[C@]3(Cc4ccc(Cl)cc4)C(=O)N(c4cccc(Cl)c4)C(=O)N23)c1`, 11.3% (active). For the compound `C=CCn1c(SCn2nnc3ccccc3c2=O)nnc1-c1ccc(Cl)cc1`, the inhibition was 11.2% (active). `C#CCNC(=O)C[C@H]1C[C@@]2(C(=O)OC)C(=C[C@H](C(C)C)O[C@@H]2C2CC2)N(Cc2ccco2)C1=O`: the inhibition was 0.18%. Turning to `CCOC(=O)[C@]12CCCCC/C=C\1N(Cc1ccc(OC)cc1)C(=O)[C@H]2CC(=O)NCc1ccc(C)o1`, the inhibition is 0.82%. Consider `O=C(NNC(=O)C1C2CCC(C2)C1C(=O)O)c1ccc(Cl)cc1` (stereo not given), for which the inhibition was 1.22%.

Consider `C=CCN1C(=O)[C@H](CC(=O)N2CCN(C(=O)OCC)CC2)[C@@]2(C(=O)OCC)CCCC=C12`, for which the inhibition was 0.46%. With `CN(C(=O)c1cccc(NC(=O)Cc2cccc(NC(=O)C3CCCN(C(=O)C4CC4)C3)c2)c1)C1CCC1` (stereo not given), the inhibition was 0.32%.

For the compound `COc1ccc(C(CNC(=O)c2cc(S(=O)(=O)Nc3cccc(C)c3)ccc2C)N2CCCC2)cc1` (stereo not given), the inhibition is 11% (active). With `COc1ccc(NC(=O)COC(=O)CNC(=O)C2CCCCC2)cc1`, the inhibition is 0.1%. For `COc1ccc([C@H]2OC(=O)C[C@H]2C(=O)N2CCN(c3ccccc3F)CC2)cc1OC`, the inhibition is 0.67%. In the case of `Cc1n[nH]c(=O)n1-c1ccc(Oc2ccccc2)cc1` it was -0.23%; in that of `Cc1ccc(C(=O)Nc2ccc(C)c(S(=O)(=O)N(C)C)c2)s1`, 12.1% (active); in that of `Cc1ccc(-c2nnc(SCC(=O)Nc3ccc(Oc4ccccc4)cc3)n2Cc2ccco2)cc1`, -3.01%. Take `COc1ccc(C(=O)OCC(=O)Nc2ccc3[nH]c(=O)[nH]c3c2)c(OC)c1OC`: the inhibition is 4.24%. Consider `Cc1ccc(NS(=O)(=O)c2ccc3c(c2)n(C)c(=O)c(=O)n3C)c(C)c1`, for which the inhibition was -0.33%. In the case of `CC(=O)N1CCN(CC(c2ccccc2)c2ccccc2)CC1` it was -0.45%; in that of `COCCNC(=O)C(c1ccc(O)cc1)N(C(=O)CCC(=O)Nc1nccs1)c1ccc(C)cc1` (stereo not given), 15.2% (active). Under `Fc1ccc2nc(COCc3nc4ccc(F)cc4[nH]3)[nH]c2c1` stands -0.44%; under `COc1ccc(CCNC(=O)COC(=O)Cc2cccc(F)c2)cc1`, -3.08%. In the case of `C[C@H]1[C@H](NC(=O)c2cccc(N(C)C)c2)CC[C@@]23CCCN2C(=O)CCC[C@@H]13` it was -87.5%; in that of `O=C1CCC2(CCC(c3ccc(Cl)cc3)CC2)N1CCO` (stereo not given), 1.68%.

Consider `COc1ccc(CSc2nnc(-c3cccc(C)c3)n2C)cc1`, for which the inhibition is 1%.

Turning to `O=C(Cn1nnc2ccccc2c1=O)NCc1ccc(Cl)cc1`, the inhibition was 6.08%. Under `COC(=O)c1cccc(Cn2ccc3ccc(-c4ccc5ccn(C(=O)C6CCCCC6)c5c4)cc32)c1` stands -51.3%; under `CC1(C)CC(=O)C=C(NCCN2CCNCC2)C1`, 10.7% (active); under `CCOC(=O)[C@]12CCCC=C1N(Cc1ccc(OC)cc1)C(=O)[C@@H]2CC(=O)NCc1cccs1`, 0.39%. With `CCCCOCCCNC(=O)C[C@H]1C[C@@]2(C(=O)OC)C(=C[C@H](COCc3ccccc3)O[C@@H]2C)N(Cc2cccc3ccccc23)C1=O`, the inhibition was 2.09%.

Regarding `O=C(CN1CCN(c2ccc(O)cc2)CC1)Nc1ccc(-c2ccccc2)cc1`, the inhibition was 5.1%. In the case of `CCOc1ccccc1C1CC(c2cccc(NS(C)(=O)=O)c2)=NN1C(=O)c1ccccc1` (stereo not given) it was 9.81% (active); in that of `CN(C)S(=O)(=O)c1cccc(NC(=O)COC(=O)c2cc(=O)[nH]c(=O)[nH]2)c1`, 5.81%; in that of `COC(=O)C[C@@H]1CC[C@@H]2[C@@H](COc3ccc(NC(=O)Nc4ccc(F)c(F)c4)cc3C(=O)N2C)O1`, 1.9%. In the case of `Cc1cc(C)cc(NC(=O)N2CCC(N(C)CCC(C)C)CC2)c1` it was 3.12%; in that of `COc1ccnc(NC(=S)N2CCN(c3ncc(C(F)(F)F)cc3Cl)CC2)c1`, 4.36%. In the case of `CCn1c2ccccc2c2cc(NC(=O)CSc3nnc(-c4ccccc4)n3-c3ccc(C)cc3)ccc21` it was -1.61%; in that of `O=C(NCc1cccnc1)c1cc(C2CCCCN2C(=O)CCc2ccccc2)on1` (stereo not given), 12.8% (active). In the case of `Clc1ccc(-n2c(COc3ccccc3)nnc2SCc2nc3ccccc3[nH]2)cc1`, the inhibition was -0.91%. Regarding `CC[C@]12c3[nH]c4ccc(Cl)cc4c3CCN1C(=O)[C@@H](CC(=O)NCCN1CCOCC1)C[C@@H]2C(=O)N1CCN(C(=O)C2CC2)CC1`, the inhibition was 0.47%. With `O=C(CSc1ncn[nH]1)Nc1ccnc2ccccc12`, the inhibition was 0.33%. For the compound `O=S(=O)(c1ccccc1)N1CCC(c2nc3ccccc3o2)CC1`, the inhibition was -4.98%. As to `COC(=O)c1cc(S(=O)(=O)N2CCN(C(=O)C3CCCO3)CC2)cn1C` (stereo not given), the inhibition is 0.5%. For the compound `O=C(NC1CCCCN(Cc2cccc(C(F)(F)F)c2)C1=O)c1ccccc1I` (stereo not given), the inhibition was -1.03%.

In the case of `Cc1c(C(C)c2ccccc2O)[nH]c2ccccc12` (stereo not given), the inhibition is -4.04%. As to `COC(=O)[C@]12C[C@H](CC(=O)NCC34CC5CC(CC(C5)C3)C4)C(=O)N(Cc3ccc(Cl)cc3Cl)C1=C[C@H](COCc1ccccc1)O[C@@H]2C`, the inhibition was -0.03%. For the compound `CSc1nccc(NC(=O)c2ccc(C(C)(C)C)cc2)n1`, the inhibition is 7.02%. For the compound `O=C(NCc1cccnc1)c1cc(C2CCCN(C(=O)CCCc3ccccc3)C2)on1` (stereo not given), the inhibition is 3.28%.
